Lamin A splicing – changes lamin A minigene splicing in HeLa cells. HeLa LMNA splicing GFP/RFP minigene ratio, 48 h. Potency, µM (doses to about 46.1 µM), for the others: at the highest dose ratio change, negative = inhibition, usual class: inhibitors. 200,000 compounds, 0.01% hits. AID 1487; active = well fitted inhibition curve with a large enough effect in the signal ratio, with a control signal flat, not every such curve was filed as active; inconclusive = small, poorly fitted or top-dose-only effect, or effect the other way, or a change in a side signal; the % refers to the signal ratio; note: % is set by controls: 0 for no effect and ±100 for the full control effect
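Read-out is the ratio of GFP to DsRed2 object intensity, acquired by 488 nm laser-scanning cytometry on HeLa lamin A-EGFP minigene reporter cells. Compound incubation 48 hrs at 37 °C in Opti-MEM with 2% FBS; DMSO 0.5% final.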
HTT aggregate – inhibitors of mutant huntingtin aggregate formation in PC12 cells; 220,000 compounds, 1.1% hits; PC12 HttQ103-GFP aggregates, Acumen cytometry, 40 h; AID 1688; Potency, µM (series often up to 46.1 µM), inactives show at the highest dose activity change, negative = inhibition, actives largely listed as inhibitors; note: % is set by controls: 0 for no effect and ±100 for the full control effect; nearly all actives have a fitted effect of over 60% in size
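Compounds (qHTS titration) were added to PC12 cells expressing an ecdysone-driven HTT exon 1 Q103–GFP fusion after induction with 100 nM tebufenozide. Aggregate formation was measured as GFP objects in cell lysates.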
HPGD block – blocks human HPGD enzyme activity; purified HPGD, NADH fluorescence kinetic, PGE2 substrate; Potency, µM, for inactives: top-dose activity change, negative = inhibition, most hits filed as inhibitors; 150,000 compounds, 4.3% hits; AID 894; active = well fitted inhibition curve with a large enough effect, not every such curve was filed as active; inconclusive = small, poorly fitted or top-dose-only effect, or another doubt; inactive = no such curve, though single readings can be large or run the other way; note: % is set by controls: 0 for no effect and ±100 for the full control effect
Target sequence (P15428 whole entry, looked up): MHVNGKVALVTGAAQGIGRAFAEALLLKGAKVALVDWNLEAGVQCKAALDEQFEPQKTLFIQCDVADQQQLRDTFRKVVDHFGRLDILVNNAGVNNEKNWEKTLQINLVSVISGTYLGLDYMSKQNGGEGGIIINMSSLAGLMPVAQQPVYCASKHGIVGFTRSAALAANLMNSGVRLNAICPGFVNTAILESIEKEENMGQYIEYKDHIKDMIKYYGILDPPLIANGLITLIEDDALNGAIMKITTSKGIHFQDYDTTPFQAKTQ
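NADH formation kinetics: reaction with 30 uM PGE2 and 1 mM NAD+ (final), 20 nM enzyme, Tris-HCl pH 8 with Tween 20, after 15 min compound preincubation at room temperature. Fluorescence change, last versus first of five reads.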
ALDH1A1 block – blocks purified human ALDH1A1 activity. 220,000 compounds, 7.3% hits. Purified ALDH1A1, NADH fluorescence, propionaldehyde substrate. AID 1030. Potency, µM (highest dose often 75.3 µM), without a hit: at the top dose activity, negative = inhibition, usual class: inhibitors; active = well fitted inhibition curve with a large enough effect, not every such curve was filed as active; inconclusive = small, poorly fitted or top-dose-only effect, or another doubt; inactive = no such curve, though single readings can be large or run the other way;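 note: plate controls were no enzyme wells and a reference inhibitor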
Target sequence (P00352 whole entry, looked up): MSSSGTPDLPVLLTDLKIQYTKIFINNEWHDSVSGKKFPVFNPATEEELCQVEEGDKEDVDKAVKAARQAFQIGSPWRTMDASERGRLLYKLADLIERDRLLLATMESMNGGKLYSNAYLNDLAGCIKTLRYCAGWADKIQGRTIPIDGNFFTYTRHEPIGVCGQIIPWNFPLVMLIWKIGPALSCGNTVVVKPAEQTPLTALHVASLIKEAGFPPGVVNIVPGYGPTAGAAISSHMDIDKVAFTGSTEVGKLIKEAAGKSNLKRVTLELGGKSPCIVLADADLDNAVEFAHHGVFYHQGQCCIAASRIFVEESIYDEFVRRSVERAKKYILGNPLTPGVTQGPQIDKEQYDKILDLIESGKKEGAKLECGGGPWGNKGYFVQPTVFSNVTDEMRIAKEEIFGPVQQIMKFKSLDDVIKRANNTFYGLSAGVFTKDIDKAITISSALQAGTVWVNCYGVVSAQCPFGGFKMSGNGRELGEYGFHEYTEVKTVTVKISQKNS
KinaseGlo FLuc – Kinase-Glo luciferase inhibition (counter-screen). 200,000 compounds, 0.28% hits. Potency, µM (top dose mostly 38.3 µM), for the others: top-dose activity change, negative = inhibition, most hits filed as inhibitors. Kinase-Glo luciferase, ATP luminescence, 8 min. Q27757; note: % is set by controls: 0 for no effect and ±100 for the full control effect; nearly all actives have a fitted effect of over 60% in size
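Light output from Kinase-Glo luciferase with luciferin and 10 uM ATP in 50 mM imidazole pH 7.2, KCl, MgCl2, Tween 20, BSA; compound pin-delivered, 8-min ambient incubation, then luminescence read.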
HTT cytoprotect – Huntington cell model cytoprotection by ATP luminescence. PC12 HTT-Q103 induced, cytoprotection, ATP luminescence, 40 h. Potency, µM (doses to about 56.4 µM), for the others: cytoprotection (ATP increase), usual class: activators. 230,000 compounds, 0.14% hits. AID 1471; note: % of control where 0% means no effect; nearly all actives have a fitted effect of over 45% in size
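ATP quantification (ATPlite) reports survival of PC12 cells in which tebufenozide, 100 nM final, switches on Htt exon 1 with 103 glutamines linked to GFP; compounds are titrated.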
An asterisk follows results filed as active; u = inconclusive; x = no result shown; [ ] = another dose, or the depositor's remark. An excerpt weighted towards active compounds, which were near 9% of everything screened. Unless noted, calls come from the whole dose curve; as a rule, active = well fitted curve in the direction sought with a large enough effect; inconclusive = small, poorly fitted or top-dose-only effect, or another doubt; inactive = no such curve, though single readings can be large; an effect the other way counts as inactive or inconclusive. Potency is the fitted concentration of half-maximal effect.

SMILES	Lamin A splicing	HTT aggregate	HPGD block	ALDH1A1 block	KinaseGlo FLuc	HTT cytoprotect
O=C1CCCC(O)=C1N=Nc1cccc(S(=O)(=O)N2CCOCC2)c1	x	-9%[9.22 µM]	x	x	x	-7%[10 µM]
CCN(CC(=O)Nc1cc(Cl)ccc1C)c1ncnc2sc(C)c(C)c12	u	-11%	u	-6%	2%	5%[1.9 µM]
Cc1cc(N2CCN(Cc3cn(C)nc3-c3ccccc3F)CC2)cc(C)n1	7%[46 µM]	-4%[9.22 µM]	x	u	-1%	-24%[10 µM]
COc1ccc(C(=O)NC(=S)NNC(=O)c2ccc(NC(C)=O)cc2)cc1Br	2%[46 µM]	-4%[9.22 µM]	x	u	0%	7%[10 µM]
CCSc1oc(-c2cccs2)nc1S(=O)(=O)c1ccccc1	-13%	13µM*	u	u	1%	-7%[10 µM]
Cc1cc(C)nc(Nc2nc3ccccc3[nH]2)n1	-1%	-3%	-13%	-1%	-1%	-9%
Cc1ccc2nc(N3CCN(c4ccccc4)CC3)c(C=O)c(=O)n2c1	x	-6%	x	-14%	-1%	-6%[10 µM]
CCc1ccc(NC(=O)c2ccc3c(=O)n4c(nc3c2)CCCCC4)cc1	x	12%[9.22 µM]	x	x	x	16%[10 µM]
O=C1C(=O)N(CNc2ccccn2)c2ccccc21	5%	2%	-17%	3.2µM*	-2%	-75%
O=C(OC1CCOC1=O)c1ccc(S(=O)(=O)N2CCCCCC2)cc1 (stereo not given)	-2%	1%	16µM*	u	-2%	-9%[10 µM]
Nc1cc(-c2ccncc2)c[nH]c1=O	u	u	u	11µM*	-13%	-27%
CC1CC(C)CN(C(=O)c2ccc(NC(=O)c3ccc(=O)[nH]c3)cc2)C1 (stereo not given)	2%	9%	7.9µM*	-6%	0%	x
O=C(NCc1cccc(C(F)(F)F)c1)c1cc(Cl)ccc1Cl	u	-7%	28µM*	7%	1%	27%[10 µM]
Fc1cccc(Nc2cc(-n3cccn3)ncn2)c1	u	13µM*	-9%	-2%	1%	10%[10 µM]
Cc1oc(-c2ccc(Cl)cc2)cc1-c1nn2c(-c3ccoc3C)nnc2s1	12%	-4%	25µM*	20µM*	-4%	4%
CCn1c(C)c(C(C)=O)c(N2CCN(C(c3ccccc3)c3ccccc3)CC2)nc1=S	x	20%	x	14µM*	-2%	-17%
N=c1nc(-c2ccccc2)ccn1O	7%	-14%	-9%	6%	-3%	26%
c1ccc(Cc2nn3c(Cn4nnc5ccccc54)nnc3s2)cc1	-3%	-15%	20µM*	25µM*	3%	-46%
c1ccc(-c2csc(Nc3ccc4c(c3)OCCO4)n2)cc1	u	-8%	-21%	24µM*	-12%	-51%
CCN(CC)S(=O)(=O)c1cccc(-c2n[nH]c(=S)n2Cc2ccccc2)c1	-15%[46 µM]	-13%	x	7.1µM*	1%	19%[10 µM]
CCCN1C(=O)C(NC(=O)c2ccncc2)(C(F)(F)F)C2=C1CC(C)(C)CC2=O (stereo not given)	8%	-6%[9.22 µM]	-14%	7.1µM*	7%	-9%[0.074 µM]
CCS(=O)(=O)c1ccc(-c2csc(-c3ccccc3)n2)c(Cl)c1Cl	0%	11µM*	u	u	-2%	-2%[10 µM]
CC(=O)OCC(=O)N1CCN(c2ccc([N+](=O)[O-])cc2)CC1	-2%	5%	-8%	u	3%	-1%[10 µM]
CCC(C)Oc1cc(-c2ccnc(Nc3cccc(Cl)c3)n2)ccn1 (stereo not given)	x	-18%[9.22 µM]	x	x	x	25%[10 µM]
CCCCCCCCCCCCOCCOCCOCCOCCO	x	x	-12%	5%	-3%[39.9 µM]	-10%
SMILES	Lamin A splicing	HTT aggregate	HPGD block	ALDH1A1 block	KinaseGlo FLuc	HTT cytoprotect
CCOC(=O)CSc1nnc(N)s1	-4%	8%	-13%	u	6%	-11%[10 µM]
O=C(Nc1ccon1)c1cc2c(s1)CCCCCC2	-6%	-10%	-21%	u	-1%	-14%[1.9 µM]
CC(C(=O)N/N=C/c1ccc(N(C)C)c(Br)c1)N(c1ccccc1)S(C)(=O)=O (stereo not given)	-3%	-13%	-2%	0%	-2%	-32%
COc1ccc(C)cc1-n1nnnc1SCC1CCCO1 (stereo not given)	26%	-4%	-13%	13µM*	-2%	5%
CC(=O)Nc1ccc(NC(=O)CN(c2ccc(C34CC5CC(CC(C5)C3)C4)cc2)S(C)(=O)=O)cc1	9%	4%	-9%	-2%	-5%	-20%
O=C(CN(CC(=O)N1CCOCC1)S(=O)(=O)c1ccc(Br)s1)N1CCOCC1	x	x	x	x	x	-4%[10 µM]
CC(=O)Nc1ccc(C(=O)NNC(=O)c2cc([N+](=O)[O-])cc([N+](=O)[O-])c2)cc1	16%[46 µM]	-19%[9.22 µM]	x	10%	1%	-5%[10 µM]
CCOc1cccc(C(=O)NC(=S)Nc2ccc3c(c2)OCCO3)c1	x	-6%	x	4µM*	-6%	-34%
CN1CCCN(C(c2ccccc2)c2ccc(Cl)cc2)CC1 (stereo not given)	u	-30%	-8%	-7%	-2%	-37%
O=C1c2cccc(OCC(=O)N3CCCc4ccccc43)c2CCN1Cc1ccc(F)cc1	u	u	-13%	u	1%	x
O=C(Cc1cccs1)N1CCCC(c2nc3c(nnn3Cc3ccc(F)cc3)c(=O)[nH]2)C1 (stereo not given)	25%	20%	28µM*	1%	0%	-3%[10 µM]
CC(=O)OC[C@H]1O[C@H](CCO/N=C(\C)CCN2CCCc3nc(C)c(C)cc32)C=C[C@@H]1OC(C)=O	-5%	-2%	u	u	-4%	x
CCN1CCN(C(=O)c2sc3nc(C)nc(N4CCC(C)CC4)c3c2C)CC1	16%	-8%	-4%	-9%	-1%	4%[1.9 µM]
CC(=O)Nc1sc(C)c(C)c1C(=O)OC(C)C	2%	-13%	-16%	22µM*	-2%	28%[0.074 µM]
CCc1nc(N[C@H](C(=O)O)C(C)C)c2oc3ccccc3c2n1	x	-14%[9.22 µM]	x	0.79µM*	x	3%[10 µM]
Clc1cccc(-c2ccc(CNCCCN3CCOCC3)o2)c1	x	12%	x	28µM*	6%	-23%
COc1ccc(C(=O)N2CCC3(CCCN(c4ccccn4)C3)CC2)cc1	x	x	-28%	u	0%	17%
CN(C)C(=O)c1cn(-c2ccccc2)nc1-c1cccc([N+](=O)[O-])c1	x	15%	x	8.9µM*	2%	-24%
Cc1ccc(C(=O)O)cc1-c1ccc(C=C2C(=O)c3ccccc3C2=O)o1	x	6%	x	5µM*	-2%	5%[10 µM]
Nc1cc(N)nc(SCc2ccccc2)n1	-16%	10%	-7%	8%	-2%	2%[10 µM]
COc1ccc(/C=N/NS(=O)(=O)c2ccccc2)cc1OS(=O)(=O)c1ccccc1	-2%	-6%	-6%	u	6%	-11%
COc1ccc(CCNC(=O)Cn2c(=O)n(-c3ccc(C)c(F)c3)c(=O)c3sccc32)cc1OC	10%[46 µM]	-11%	x	6.3µM*	-3%	-3%
Cc1c(-c2ccc(F)cc2)nc(N)c(C#N)c1-c1ccco1	10%	23%	-17%	u	-3%	-10%

Screens (PubChem BioAssay)
